This is a sample that favours compounds with a hit; in the whole collection about 0.52% have one here.
Epigenetic reg – Quantitative High-Throughput Screen for Regulators of Epigenetic Control. murine LDR cells, GFP reporter derepression, 30 h. Potency, µM (doses to about 53.9 µM), most hits filed as activators. hit rate 0.2% among 280,000. AID 1865, 2009; further: nearly all actives have a fitted effect of over 60% in size
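Murine LDR cells carrying a silenced, genomically integrated CMV-driven GFP reporter were exposed to compound for 30 hours at 37 C. After PBS washes, GFP-positive cells (20–120 um objects) were counted by laser-scanning microplate cytometry.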
Vif-APOBEC3F blk – qHTS for Inhibitors of Vif-A3F Interactions: qHTS | Potency, µM (doses to about 46.1 µM) | hit rate 0.2% among 390,000 | HeLa A3F-eYFP + Vif (tagged APOBEC3F with the HIV-1 protein that degrades it), YFP fluorescence increase | AID 602313, 2012; further: nearly all actives have a fitted effect of over 65% in size
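HeLa cells stably expressing A3F-eYFP plus Vif, plated and incubated overnight at 37 deg C, then exposed to compounds overnight at 37 deg C. Blocked degradation read as raised yellow fluorescence (Ex 488/Em 500-530).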
PINK1 expr mod – A Quantitative High throughput Screen to Identify Chemical Modulators of PINK1 Expression. PINK1 immunofluorescence, high-content cytometry, 24 h. Potency, µM (series often up to 76.6 µM), actives largely listed as activators. hit rate 0.2% among 410,000. AID 624263, 2012; active means well fitted activation curve with a large enough effect; inconclusive means small, poorly fitted or top-dose-only effect; cell line not stated here; further: nearly all actives have a fitted effect of over 65% in size
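Measures PINK1 amount and localization on or inside mitochondria by immunofluorescence. Stable cells get compounds at 5 concentrations for 24 hours before fixation and staining; CCCP controls included.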
Vif-APOBEC3G blk – qHTS for Inhibitors of Vif-A3G Interactions: qHTS; DNA dC->dU-editing enzyme APOBEC-3G (Homo sapiens), Q9HC16; HeLa A3G-eYFP + Vif (tagged APOBEC3G with the HIV-1 protein that degrades it), YFP fluorescence, overnight; Potency, µM (doses to about 46.1 µM), hits mostly inhibitors; hit rate 0.076% among 410,000; AID 602310, 2012; further: nearly all actives have a fitted effect of over 60% in size
Target sequence (Q9HC16 whole entry, looked up): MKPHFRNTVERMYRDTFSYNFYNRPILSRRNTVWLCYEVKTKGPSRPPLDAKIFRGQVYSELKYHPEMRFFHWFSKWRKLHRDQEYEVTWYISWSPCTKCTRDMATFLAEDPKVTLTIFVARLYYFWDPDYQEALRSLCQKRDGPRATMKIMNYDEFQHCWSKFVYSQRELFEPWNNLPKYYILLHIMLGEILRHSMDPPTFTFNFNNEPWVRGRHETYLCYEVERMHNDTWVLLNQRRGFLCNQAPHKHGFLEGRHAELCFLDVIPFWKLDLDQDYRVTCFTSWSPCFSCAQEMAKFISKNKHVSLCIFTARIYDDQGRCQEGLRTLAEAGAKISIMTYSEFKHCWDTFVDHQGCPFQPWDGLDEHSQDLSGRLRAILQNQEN
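Read-out is eYFP fluorescence (Ex 488/Em 500-530) from Vif-expressing HeLa A3G-eYFP cells; more signal means A3G escaped Vif-mediated degradation. Cells plated overnight, compound pinned in, incubated overnight at 37 deg C.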
Of the large screens only hits and unclear results are named; the others gave an inactive call. Unless noted, the call rests on the fitted dose curve; in most records, active means well fitted curve in the direction sought with a large enough effect; inconclusive means small, poorly fitted or top-dose-only effect, or another doubt; inactive means no such curve, though single readings can be large; an effect the other way counts as inactive or inconclusive.

c1ccc(N2CC3(CCNCC3)C2)nc1	none (no result: Epigenetic reg, Vif-APOBEC3F blk, Vif-APOBEC3G blk)
COC1C(O)C(C)O[C@H](OC2CC[C@@]3(C=O)C4CC[C@]5(C)C(C6=CC(=O)OC6)CC[C@@]5(O)C4CC[C@@H]3C2)C1O (stereo partly specified)	none (no result: Vif-APOBEC3F blk, PINK1 expr mod, Vif-APOBEC3G blk)
COc1ccc2c(c1)[C@@]13CCCCC1[C@@H](C2)N(C)CC3 (stereo partly specified)	none (no result: Vif-APOBEC3F blk, PINK1 expr mod, Vif-APOBEC3G blk)
CC1(C)OC(c2ccccc2)=C/C(=C/C=C2C(=O)NC(=S)NC2=O)O1	Vif-APOBEC3F blk inconclusive, PINK1 expr mod inconclusive
O=C(NCc1ccccc1)c1cccn(Cc2ccccc2)c1=O	none (no result: Epigenetic reg)
Cc1ccc(CNC(=O)c2ccccc2NC(=O)c2nsc3ccccc23)cc1	Vif-APOBEC3F blk 13µM
CCOc1ccc(CCNC(=O)c2ccc(-n3c(C)cc4c3CCCC4)cc2)cc1OCC	Epigenetic reg inconclusive, Vif-APOBEC3F blk inconclusive
O=[N+]([O-])c1ccc(Cl)c(Cl)c1Cl	none (no result: Epigenetic reg)
C#CCN1C(C)=C(C(=O)CCO)[C@@H](c2cccc(-n3oo3)c2)C(C(=O)OC)=C1C	none (no result: Vif-APOBEC3F blk, PINK1 expr mod, Vif-APOBEC3G blk)
CCN(CCNc1ccc([N+](=O)[O-])c2cccnc12)S(=O)(=O)c1ccccc1	Epigenetic reg inconclusive, Vif-APOBEC3F blk inconclusive, PINK1 expr mod 40µM
Cc1ccc(-n2c(O)c(C=Nc3ccccc3N)c(=O)[nH]c2=O)cc1C	none
Cc1c(P(=S)(c2ccccc2)c2ccccc2)[n+]2ccccc2n1CCc1ccccc1	PINK1 expr mod 25µM (no result: Epigenetic reg, Vif-APOBEC3F blk)
O=C1NC(=O)N(c2ccc3c(c2)OCO3)C(=O)/C1=C\c1ccc(N2CCCCC2)o1	Vif-APOBEC3F blk 4.5µM
CC(C)CCCn1c(O)c(/C=C2/C=CC=N2)c(=O)[nH]c1=O	Vif-APOBEC3F blk 25µM, Vif-APOBEC3G blk inconclusive
O=[N+]([O-])c1ccc(N2CCCCCC2)c2nonc12	Vif-APOBEC3F blk inconclusive, PINK1 expr mod 40µM (no result: Epigenetic reg)
O=c1cc(C(F)(F)F)c2cc3c4c(c2o1)CCCN4CCC3	Epigenetic reg 7.1µM, Vif-APOBEC3F blk inconclusive
O=c1[nH]c(=O)n(-c2ccc(F)cc2)c(O)c1C=Nc1ccccc1N1CCCC1	Vif-APOBEC3F blk inconclusive, PINK1 expr mod 35µM
COc1ccccc1-n1c(/C=C/c2ccccc2)nc2ccccc2c1=O	none
CN1/C(=C\C=C2C(=O)NC(=S)NC2=O)C(C)(C)c2ccccc21	Epigenetic reg 18µM, PINK1 expr mod 35µM
Cc1ccc(C)c(NC(=O)Cn2nc(C)c3nn(-c4ccc(Cl)cc4)c(C)c3c2=O)c1	Vif-APOBEC3F blk inconclusive
Oc1ccc(-c2cccnc2)cc1CNC1CN2CCC1CC2 (stereo unspecified)	none (no result: Epigenetic reg, Vif-APOBEC3F blk, Vif-APOBEC3G blk)
CCOc1ccccc1N=C1SCCCN1C	none
CCOc1cccc(=NC2CCCCC2)c2c(C)n(C)c(C)c12	PINK1 expr mod 16µM
COc1ccccc1-n1c(/C=C/c2ccc(O)cc2)nc2ccccc2c1=O	Vif-APOBEC3F blk 10µM (no result: Epigenetic reg)
Cc1ccccc1N1C(=O)NC(=O)/C(=C/c2ccc(N3CCOCC3)o2)C1=O	Vif-APOBEC3F blk inconclusive
Cc1c(NS(=O)(=O)c2ccccc2)ccc([N+](=O)[O-])c1Cl	PINK1 expr mod 16µM (no result: Epigenetic reg)
CCN(CC)c1ccc(N=Cc2c(O)n(CCC3=CCCCC3)c(=O)[nH]c2=O)cc1	Epigenetic reg 22µM, Vif-APOBEC3F blk 22µM, PINK1 expr mod inconclusive
C=C(C)C1CCC(C)=CC1c1c(O)cc(O)cc1CCCCC (stereo unspecified)	none (no result: Vif-APOBEC3F blk, PINK1 expr mod, Vif-APOBEC3G blk)
O=Cc1c(C(=O)O)n(Cc2ccc(Cl)cc2)c2ccccc12	Vif-APOBEC3F blk 10µM, Vif-APOBEC3G blk inconclusive
CCCCn1c(O)c(C=NCCCn2ccnc2)c(=O)[nH]c1=O	none
COc1ccc(/C=C2\Oc3cc(OC(=O)N4CCOCC4)ccc3C2=O)c(OC)c1	Vif-APOBEC3F blk 25µM, PINK1 expr mod inconclusive, Vif-APOBEC3G blk inconclusive
Cn1c(NN=O)nc2ccccc21	Epigenetic reg 11µM
Cc1c(C=O)c2ccccc2n1Cc1ccccc1	none (no result: Epigenetic reg)
COc1ccc(OC)c(N=Cc2c(O)n(Cc3ccccc3)c(=S)[nH]c2=O)c1	Epigenetic reg inconclusive, Vif-APOBEC3F blk inconclusive, PINK1 expr mod 35µM
CN(C)c1ccc(N=Cc2c(O)n(CCC3=CCCCC3)c(=O)[nH]c2=O)cc1	Epigenetic reg inconclusive, Vif-APOBEC3F blk inconclusive, PINK1 expr mod inconclusive
N#Cc1cc(NC(=O)c2ccc(Cl)cc2)ccc1Sc1ccccc1	PINK1 expr mod 25µM (no result: Epigenetic reg, Vif-APOBEC3F blk)
CC[C@@H](CO)NC(=O)[C@H]1C=C2c3cccc4c3c(cn4C)C[C@H]2N(C)C1	none (no result: Vif-APOBEC3F blk, PINK1 expr mod, Vif-APOBEC3G blk)
CCN(CCNc1ccc([N+](=O)[O-])c2cccnc12)S(=O)(=O)c1ccc(Cl)cc1	Epigenetic reg inconclusive
